# Test results taken from PubChem BioAssay (Tox21).
# Results filed as inconclusive are left out. Where a call stands in place of a potency, no number is given. Active and inactive are the calls of the source. Calls follow the shape of the dose curve; as a rule, active = well fitted cell-killing curve with a large enough effect in the repeat runs; inconclusive = weak or mixed curves, or effect the other way; inactive = flat fitted curve, though single readings scatter.
# Assay: qHTS RealTime-Glo MT Cell Viability Assay in HEK293 cells - 0 hour (AID 1224880); also: nearly all actives have a fitted effect of over 45% in size; as to activity change, negative = cytotoxicity: top concentration of the series differs between compounds
# Conditions: RealTime-Glo luminescence; series mostly up to 76.8 µM
# Procedure, shortened: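 Cells were seeded together with NanoLuc luciferase and a prosubstrate that viable cells reduce to a luciferase substrate. After a 5 h incubation at 37 C/5% CO2, compounds were added and luminescence was measured repeatedly during 40 h of treatment.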
# Potency is read from the fitted curve at half-maximal effect.
SMILES,Potency,"activity change, negative = cytotoxicity"
Cc1c(Cl)cccc1Cl,inactive,–
C[C@]12CCC(=O)C=C1CC[C@H]1[C@@H]3CC[C@](O)(C(=O)CO)[C@@]3(C)C[C@H](O)[C@@]12F,9.52 µM (active),–
CCn1cc(C(=O)O)c(=O)c2cnc(N3CCCC3)nc21,–,0.136% [at 6.97 µM] (inactive)
CCOC(CN1CCN(CC(C)C(=O)c2ccccc2)CC1)c1ccccc1 (configuration not stated),–,0.0674% [at 15.8 µM] (inactive)
CC(N)CCCC(C)(C)O (configuration not stated),inactive,–
CCCCOC(=O)[C@H](C)O,inactive,–
O=C(CCCl)NCCc1ccccc1,inactive,–
c1ccc2c(CC3=NCCN3)cccc2c1,inactive,–
C=CCSSCCC,inactive,–
COc1cc2c(cc1OC)CN(C(=O)[C@H](C)N[C@@H](CCc1ccccc1)C(=O)O)[C@H](C(=O)O)C2,inactive,–
CC(=O)CCc1ccc(OC(C)=O)cc1,inactive,–
Cc1ccc(C(C)NC(=O)[C@@H](NC(=O)OC(C)C)C(C)C)cc1 (some centres not stated),inactive,–
CN(C)CCOC(=O)C(c1ccccc1)C1(O)CCCC1 (configuration not stated),inactive,–
Cc1cc(C)c(C(=O)O)c(C)c1,inactive,–
O=C(NCN1CCOCC1)c1cnccn1,inactive,–
COC(C)(OC)OC,inactive,–
Cc1c(NC(=O)c2cccnc2)c(=O)n(-c2ccccc2)n1C,inactive,–
CC1OCCC1=O (configuration not stated),inactive,–
Cc1ccc(C(=O)O)cc1[N+](=O)[O-],inactive,–
CC1c2ccccc2CN1NC(=O)c1ccc(Cl)c(S(N)(=O)=O)c1 (configuration not stated),inactive,–
c1ccc2cnccc2c1,inactive,–
C[Si]1(C)O[Si](C)(C)O[Si](C)(C)O[Si](C)(C)O[Si](C)(C)O1,inactive,–
